According to PubChem BioAssay (Tox21):
Where “and” joins values, the source holds several entries; their conditions need not be identical. Equal entries are not always repeated. Records with an inconclusive call do not appear. Where a call stands in place of a potency, no number is given. The source holds several records for some structures; these can differ, active in one and inactive in another. Calls of active or inactive are those of the source. Unless noted, the call rests on the fitted dose curve.

How the values were obtained:
[1] = Nuclear factor erythroid 2-related factor 2/antioxidant responsive element (Nrf2/ARE) small molecule agonists: qHTS cell viability counter screen in human keratinocytes (AID 1919968; active means well fitted curve in the direction sought with a large enough effect in the repeat runs; an effect the other way counts as inactive or inconclusive; further: nearly all actives have a fitted effect of over 55% in size)
Method in brief: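 HaCaT ARE reporter line, 1,500 cells/well; 5 h settle, 37 C/5% CO2; cpd in DMSO pinned; 23 h exposure; CellTiter-Fluor, 1 h; fluorescence.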

[2] = Nuclear factor erythroid 2-related factor 2/antioxidant responsive element (Nrf2/ARE) small molecule agonists: luciferase reporter gene qHTS assay in human keratinocytes (AID 1919969); further: nearly all actives have a fitted effect of over 35% in size; further: potency means the concentration at half of the fitted maximal effect
[3] = biological target: Gonadotropin-releasing hormone receptor (Homo sapiens) (UniProt P30968); experiment: Human gonadotropin-releasing hormone receptor (GnRHR) small molecule agonists, calcium flux assay in GnRHR-HEK293 cells (AID 1920063); further: nearly all actives have a fitted effect of over 35% in size
Sequence of Gonadotropin-releasing hormone receptor (Homo sapiens) (P30968 whole entry, looked up): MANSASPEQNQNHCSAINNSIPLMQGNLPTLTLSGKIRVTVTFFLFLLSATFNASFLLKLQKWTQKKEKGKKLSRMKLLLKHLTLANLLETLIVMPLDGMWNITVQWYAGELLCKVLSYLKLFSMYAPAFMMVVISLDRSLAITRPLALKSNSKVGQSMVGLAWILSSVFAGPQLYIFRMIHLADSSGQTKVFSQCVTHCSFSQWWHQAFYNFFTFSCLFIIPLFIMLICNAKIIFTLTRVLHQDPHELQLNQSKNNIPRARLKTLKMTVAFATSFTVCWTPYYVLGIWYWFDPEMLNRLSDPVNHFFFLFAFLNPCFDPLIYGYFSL
Method in brief: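 GnRHR-HEK293, 1500 cells/well, 18 h 37 C/5% CO2; Ca dye 1 h 37 C; cpd pinned (DMSO), agonist mode; kinetic FL 480/540, 3 min, 1 s reads; 15 conc, n=3.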

[4] = biological target: KiSS-1 receptor (Homo sapiens) (UniProt Q969F8); experiment: Human kisspeptin (KISS1R) small molecule agonists, calcium flux assay in KISS1R-HEK293 cells (AID 1920064; active means well fitted curve in the direction sought with a large enough effect in the repeat runs; an effect the other way counts as inactive or inconclusive)
Sequence of KiSS-1 receptor (Homo sapiens) (Q969F8 whole entry, looked up): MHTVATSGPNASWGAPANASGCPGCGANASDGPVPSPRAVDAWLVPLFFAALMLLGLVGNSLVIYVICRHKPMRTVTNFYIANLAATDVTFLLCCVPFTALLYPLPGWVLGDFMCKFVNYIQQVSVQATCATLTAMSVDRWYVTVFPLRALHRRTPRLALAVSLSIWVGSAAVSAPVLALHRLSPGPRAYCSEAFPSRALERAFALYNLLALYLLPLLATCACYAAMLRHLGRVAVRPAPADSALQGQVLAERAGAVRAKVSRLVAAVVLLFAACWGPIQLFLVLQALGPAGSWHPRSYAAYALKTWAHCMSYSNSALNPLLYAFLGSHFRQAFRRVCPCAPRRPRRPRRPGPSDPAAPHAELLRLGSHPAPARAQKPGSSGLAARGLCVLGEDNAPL
Method in brief: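 Stable human KISS1R HEK293 line; 18 h plating, 37 C/5% CO2; calcium dye 1 h 37 C; compound pin transfer; kinetic fluorescence Ex/Em 480/540, 3 min.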

[5] = p53 small molecule agonists, cell-based qHTS assay with human liver microsomes (AID 1963577);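 further: p53 response element beta-lactamase reporter cells with liver microsomes plus NADPH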
Method in brief: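 HLM-supplemented p53RE-bla reporter assay: 16 h compound exposure at 37 C, microsomes and NADPH each 0.5 mg/mL final, read by fluorescence intensity.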

[6] = p53 small molecule agonists, cell-based qHTS assay with rat liver microsomes (AID 1963578)
Method in brief: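 Quantitative HTS of the Tox21 10K library: p53RE-bla cells, rat liver microsomes plus NADPH at 0.5 mg/mL final each, 16 h at 37 C, beta-lactamase fluorescence detection.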

[7] = p53 small molecule agonists, cell-based qHTS assay with human liver microsomes: qHTS cell viability counter screen (AID 1963579); further: nearly all actives have a fitted effect of over 45% in size
Method in brief: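 Viability of p53RE-bla cells is measured as CellTiter-Glo luminescence following a 16 h, 37 C incubation with compound, liver microsomes from human donors and NADPH.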

[8] = p53 small molecule agonists, cell-based qHTS assay with rat liver microsomes: qHTS cell viability counter screen (AID 1963580); further: nearly all actives have a fitted effect of over 45% in size
Method in brief: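 In HCT-116 cells carrying a p53 response element-bla reporter, compounds were metabolically activated in situ by rat liver microsomes with NADPH over 16 h. Cell ATP content then served as the cytotoxicity measure.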

[9] = p53 small molecule agonists, cell-based qHTS assay: qHTS cell viability counter screen (AID 1963581); further: nearly all actives have a fitted effect of over 45% in size
Method in brief: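 HCT-116 p53RE-bla cells, 4,000/well, plated 5 h before compound pin transfer; 16 h at 37 C; bla substrate 2 h RT; then CellTiter-Glo, 30 min RT, luminescence.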

[10] = p53 small molecule agonists, cell-based qHTS assay (AID 1963582; active means well fitted activation curve with a large enough effect in the signal ratio in the repeat runs, not every such curve was filed as active; the % refers to the signal ratio)
Method in brief: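 Reporter line: p53RE-bla. Pre-incubation 5 h, 37 C, 5% CO2; compound (DMSO, pin tool) 16 h, 37 C; B/G FRET substrate 2 h RT; fluorescence intensity read.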

[11] = biological target: 5-hydroxytryptamine receptor 2A (Homo sapiens) (UniProt P28223); experiment: 5-hydroxytryptamine receptor 2A (HTR2A) small molecule antagonists, cell-based qHTS assay (AID 1963586); further: nearly all actives have a fitted effect of over 45% in size
Sequence of 5-hydroxytryptamine receptor 2A (Homo sapiens) (P28223 whole entry, looked up): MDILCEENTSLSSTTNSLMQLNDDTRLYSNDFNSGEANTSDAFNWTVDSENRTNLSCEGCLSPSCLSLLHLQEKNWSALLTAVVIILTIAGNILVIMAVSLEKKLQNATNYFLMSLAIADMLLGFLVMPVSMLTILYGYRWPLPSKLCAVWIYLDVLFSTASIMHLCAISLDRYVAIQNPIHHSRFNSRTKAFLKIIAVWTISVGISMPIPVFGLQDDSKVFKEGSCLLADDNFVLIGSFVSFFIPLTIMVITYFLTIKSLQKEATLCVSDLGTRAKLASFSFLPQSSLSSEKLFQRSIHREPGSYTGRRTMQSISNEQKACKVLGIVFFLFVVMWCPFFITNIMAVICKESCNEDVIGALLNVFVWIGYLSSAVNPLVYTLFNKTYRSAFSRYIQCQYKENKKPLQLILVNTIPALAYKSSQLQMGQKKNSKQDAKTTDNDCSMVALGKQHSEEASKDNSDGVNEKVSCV
Method in brief: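 Antagonist-mode intracellular calcium assay: DOI (4 nM) added after 5 min compound pre-incubation at room temperature to dye-loaded HTR2A-CHO cells. Fluorescence followed for 3 min, sampled every second.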

[12] = biological target: 5-hydroxytryptamine receptor 2A (Homo sapiens) (UniProt P28223); experiment: 5-hydroxytryptamine receptor 2A (HTR2A) small molecule agonists, cell-based qHTS assay (AID 1963587); further: nearly all actives have a fitted effect of over 30% in size
Method in brief: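 HTR2A-CHO cells, plated 18 h at 37 C/5% CO2, dye-loaded 1 h at 37 C; compounds in DMSO added by pin tool (agonist mode). Intracellular calcium flux read as kinetic fluorescence on FDSS over 2 min at 1 s intervals.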

[13] = biological target: Muscarinic acetylcholine receptor M1 (Homo sapiens) (UniProt P11229); experiment: Cholinergic receptor muscarinic 1 (CHRM1) small molecule antagonists, cell-based qHTS assay (AID 1963588); further: nearly all actives have a fitted effect of over 40% in size; further: potency means the concentration at half of the fitted maximal effect
Sequence of Muscarinic acetylcholine receptor M1 (Homo sapiens) (P11229 whole entry, looked up): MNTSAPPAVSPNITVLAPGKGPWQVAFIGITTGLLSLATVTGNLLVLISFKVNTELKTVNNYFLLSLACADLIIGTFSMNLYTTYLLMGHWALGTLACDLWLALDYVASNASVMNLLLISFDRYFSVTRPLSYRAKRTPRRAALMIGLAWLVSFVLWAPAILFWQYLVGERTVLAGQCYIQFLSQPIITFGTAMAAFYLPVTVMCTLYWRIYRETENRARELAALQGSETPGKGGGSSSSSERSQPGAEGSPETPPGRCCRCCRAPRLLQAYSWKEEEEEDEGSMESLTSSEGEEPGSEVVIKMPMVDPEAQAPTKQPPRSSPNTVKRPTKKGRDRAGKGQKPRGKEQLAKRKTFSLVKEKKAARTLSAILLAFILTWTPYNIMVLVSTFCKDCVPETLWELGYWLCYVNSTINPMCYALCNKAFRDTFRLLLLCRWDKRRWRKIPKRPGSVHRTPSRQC
Method in brief: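 CHRM1-CHO calcium-flux assay, antagonist mode. Cells were seeded 18 h, dye-loaded 1 h at 37 C and given compound for 5 min at RT, then acetylcholine was added at 50nM. FDSS fluorescence was read 3 min; 15 concentrations, three runs.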

[14] = biological target: Muscarinic acetylcholine receptor M1 (Homo sapiens) (UniProt P11229); experiment: Cholinergic receptor muscarinic 1 (CHRM1) small molecule agonists, cell-based qHTS assay (AID 1963589); further: nearly all actives have a fitted effect of over 35% in size
Method in brief: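 Human M1 in stable CHO line; 18 h plating, 1 h dye load 37 C; cpd added (agonist mode); Ca2+ fluorescence kinetic read, 1 s intervals; 15 conc, 3 runs.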

[15] = cAMP Responsive Elements (CRE) small molecule antagonists, cell-based qHTS assay (AID 1963591; active means well fitted inhibition curve with a large enough effect in the signal ratio in the repeat runs, not every such curve was filed as active; the % refers to the signal ratio)
Method in brief: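 Beta-lactamase reporter read by FRET substrate (LiveBLAzer B/G) after 2 h at room temperature. CRE-bla HEK293T cells had received compound plus 0.25 uM (final) NKH477 for 3 h at 37 °C.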

[16] = biological target: Beta-2 adrenergic receptor (Homo sapiens) (UniProt P07550); experiment: Adrenergic beta2 receptor (ADRB2) small molecule antagonists, cell-based qHTS assay (AID 1963592); further: series mostly up to about 92 µM; nearly all actives have a fitted effect of over 50% in size
Sequence of Beta-2 adrenergic receptor (Homo sapiens) (P07550 whole entry, looked up): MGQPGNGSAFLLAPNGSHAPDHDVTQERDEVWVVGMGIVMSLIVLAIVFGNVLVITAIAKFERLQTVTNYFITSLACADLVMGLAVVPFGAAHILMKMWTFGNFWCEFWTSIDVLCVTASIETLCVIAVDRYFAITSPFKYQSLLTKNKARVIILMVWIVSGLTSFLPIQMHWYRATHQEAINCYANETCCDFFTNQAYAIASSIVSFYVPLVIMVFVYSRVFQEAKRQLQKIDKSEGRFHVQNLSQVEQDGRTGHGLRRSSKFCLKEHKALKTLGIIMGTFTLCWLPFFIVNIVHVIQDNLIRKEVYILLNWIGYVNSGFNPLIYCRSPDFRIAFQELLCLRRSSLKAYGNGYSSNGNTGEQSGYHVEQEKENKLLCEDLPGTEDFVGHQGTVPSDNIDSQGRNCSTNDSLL
Method in brief: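 Cells (CHO, stable ADRB2 overexpression) incubated 18-20hr at 37C; compounds added from DMSO; agonist mix (1nM isoproterenol, 100uM IBMX, 25uM Ro-20-1724) added; 0.5hr RT; d2-cAMP and anti-cAMP-cryptate added; 1hr RT; 665/615 nm read.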

[17] = biological target: D(2) dopamine receptor (Homo sapiens) (UniProt P14416); experiment: Dopamine D2 receptor (DRD2) small molecule agonists, cell-based qHTS assay (AID 1963594); further: nearly all actives have a fitted effect of over 35% in size
Sequence of D(2) dopamine receptor (Homo sapiens) (P14416 whole entry, looked up): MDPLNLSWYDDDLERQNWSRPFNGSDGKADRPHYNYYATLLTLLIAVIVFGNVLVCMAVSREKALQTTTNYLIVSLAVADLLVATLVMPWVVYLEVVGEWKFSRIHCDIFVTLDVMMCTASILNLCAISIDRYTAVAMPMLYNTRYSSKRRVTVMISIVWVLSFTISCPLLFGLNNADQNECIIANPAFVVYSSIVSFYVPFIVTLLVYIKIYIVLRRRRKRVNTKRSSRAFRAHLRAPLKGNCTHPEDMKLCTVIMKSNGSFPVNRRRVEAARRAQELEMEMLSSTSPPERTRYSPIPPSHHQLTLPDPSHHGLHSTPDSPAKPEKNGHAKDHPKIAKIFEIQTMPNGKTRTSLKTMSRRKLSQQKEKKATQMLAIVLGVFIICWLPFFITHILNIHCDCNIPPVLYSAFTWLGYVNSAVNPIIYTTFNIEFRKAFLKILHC
Method in brief: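 HEK293 cells stably expressing DRD2 were cultured 24 h at 37 C, then given Ro20-1724 (0.1 mM final) and compounds for 10 min at room temperature. NKH477 (200nM) was then added for 30 min. cAMP was read by HTRF.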

[18] = biological target: D(2) dopamine receptor (Homo sapiens) (UniProt P14416); experiment: Dopamine D2 receptor (DRD2) small molecule antagonists, cell-based qHTS assay (AID 1963595; active means well fitted inhibition curve with a large enough effect in the signal ratio in the repeat runs, with a control signal flat; the % refers to the signal ratio)
Method in brief: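 HEK293 cells stably expressing DRD2, preincubated with 0.1 mM Ro20-1724 and compounds 10 min, were stimulated with 200 nM NKH477 plus 12 nM quinpirole for 30 min at room temperature; cAMP measured by HTRF (665/620 nm).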

[19] = cAMP Responsive Elements (CRE) small molecule agonists, cell-based qHTS assay (AID 1963590)
Method in brief: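 HEK 293T CRE-bla, 2,000 cells/well, 18 h preincubation 37 C/5% CO2; cpds (DMSO) pinned, 3 h; LiveBLAzer B/G FRET substrate, 2 h RT.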

[20] = biological target: Beta-2 adrenergic receptor (Homo sapiens) (UniProt P07550); experiment: Adrenergic beta2 receptor (ADRB2) small molecule agonists, cell-based qHTS assay (AID 1963593);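 further: CHO cells stably overexpressing human ADRB2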
Method in brief: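 CHO cells stably over-expressing ADRB2 were plated overnight at 37C, then dosed with compounds plus a stimulation mix containing 100uM IBMX and 25uM Ro-20-1724 for 0.5hr at room temperature. cAMP was measured by HTRF competition, 1hr.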

Row | SMILES | Potency [1] | Potency [2] | Potency [3] | Potency [4] | Potency [5] | Potency [6] | Potency [7] | Potency [8] | Potency [9] | Potency [10] | Potency [11] | Potency [12] | Potency [13] | Potency [14] | Potency [15] | Potency [16] | Potency [17] | Potency [18] | Potency [19] | Potency [20]
1 | CC(C)N(C(=O)SCC(Cl)=C(Cl)Cl)C(C)C | inactive | inactive | inactive | inactive | inactive | inactive | inactive | inactive | inactive | inactive | inactive | inactive | 23.4 µM (active) | inactive | inactive | inactive | inactive | inactive | – | –
2 | CCC(C)Cl (stereo unspecified) | inactive | inactive | inactive | inactive | inactive | inactive | inactive | inactive | inactive | inactive | inactive | inactive | inactive | inactive | inactive | inactive | inactive | inactive | – | –
3 | O=C/C=C/c1ccccc1 | inactive | inactive | inactive | inactive | inactive | inactive | inactive | inactive | inactive | – | – | – | – | – | inactive | inactive | inactive | – | inactive | –
4 | O=C(NC(=O)c1ccccc1Cl)Nc1ccc(OC(F)(F)F)cc1 | inactive | inactive | inactive | inactive | inactive | inactive | inactive | inactive | inactive | – | inactive | inactive | inactive | inactive | – | inactive | inactive | – | inactive | –
5 | CC(=[OH+])/C=C(/C)[O-].CC(=[OH+])/C=C(\C)[O-].CC(=[OH+])/C=C(\C)[O-].[Fe] | inactive | inactive | inactive | inactive | inactive | inactive | inactive | inactive | inactive | inactive | inactive | inactive | inactive | – | inactive | inactive | inactive | inactive | inactive | –
6 | CCC(CC)Nc1c([N+](=O)[O-])cc(C)c(C)c1[N+](=O)[O-] | inactive | 17.5 µM (active) and 48.5 µM (active) | inactive | inactive | inactive | inactive | inactive | inactive | inactive | – | inactive | inactive | inactive | inactive | inactive | inactive | inactive | inactive | inactive | inactive
7 | CN(C)N=O | inactive | inactive | inactive | inactive | inactive | inactive | inactive | inactive | inactive | inactive | inactive | – | inactive | – | inactive | inactive | inactive | inactive | – | inactive
8 | CN(C)N | inactive | inactive | inactive | inactive | inactive | inactive | inactive | inactive | inactive | inactive | inactive | inactive | inactive | inactive | inactive | inactive | inactive | inactive | – | –
9 | [N-]=[N+]=CC(=O)OC[C@H](N)C(=O)O | inactive | inactive | inactive | inactive | inactive | inactive | inactive | inactive | inactive | inactive | – | – | – | – | inactive | inactive | inactive | inactive | inactive | inactive
10 | Cc1nn(-c2cc(NS(C)(=O)=O)c(Cl)cc2Cl)c(=O)n1C(F)F | inactive | inactive | inactive | inactive | inactive | inactive | inactive | inactive | inactive | inactive | inactive | inactive | inactive | inactive | inactive | inactive | inactive | inactive | inactive | inactive
11 | Cn1c(-c2ccccc2)cc(-c2ccccc2)[n+]1C | inactive | inactive | inactive | inactive | inactive | inactive | inactive | inactive | inactive | – | inactive | inactive | 6.66 µM (active) and inactive | inactive | inactive | inactive | inactive | inactive | – | –
12 | Cc1ccc2ccccc2c1 | inactive | inactive | inactive | inactive | inactive | inactive | inactive | inactive | inactive | inactive | inactive | inactive | inactive | – | inactive | inactive | – | inactive | inactive | inactive
13 | O=[N+]([O-])c1cccc2ccccc12 | inactive | inactive | inactive | inactive | inactive | inactive | inactive | inactive | inactive | inactive | inactive | inactive | inactive | inactive | inactive | inactive | inactive | inactive | – | –
14 | CCCC[N+]1(C)CCCC1 | inactive | inactive and 54.8 µM (active) | inactive | – | inactive | inactive | inactive | inactive | inactive | inactive | inactive | inactive | inactive and 5.98 µM (active) and 4.27 µM (active) | – | – | inactive | inactive | inactive | inactive | inactive
15 | CN(C)[C@@H]1C(=O)C(C(N)=O)=C(O)[C@@]2(O)C(=O)C3=C(O)c4c(O)cccc4[C@@](C)(O)[C@H]3C[C@@H]12 | inactive | inactive | inactive | – | inactive | inactive | inactive | inactive | inactive | inactive | inactive | – | inactive | inactive | inactive | inactive | inactive | inactive | inactive | inactive
